Rows were chosen to be rich in hits. Some 2.5% of all compounds tested hit in one or more screens of this group.
Cruzain inh noDet – cruzain (T. cruzi) inhibition without detergent. P25779. purified cruzain, Z-FR-AMC fluorescence, no detergent. Potency, µM, for inactives: max response, negative = inhibition, actives largely listed as inhibitors. 200,000 tested, 2.3% active. AID 1476;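 note: plate controls were enzyme without inhibitor for no effect and buffer without enzyme for full effect; nearly all actives have a fitted effect of over 40% in size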
Target sequence (P25779 123-467 limits assumed): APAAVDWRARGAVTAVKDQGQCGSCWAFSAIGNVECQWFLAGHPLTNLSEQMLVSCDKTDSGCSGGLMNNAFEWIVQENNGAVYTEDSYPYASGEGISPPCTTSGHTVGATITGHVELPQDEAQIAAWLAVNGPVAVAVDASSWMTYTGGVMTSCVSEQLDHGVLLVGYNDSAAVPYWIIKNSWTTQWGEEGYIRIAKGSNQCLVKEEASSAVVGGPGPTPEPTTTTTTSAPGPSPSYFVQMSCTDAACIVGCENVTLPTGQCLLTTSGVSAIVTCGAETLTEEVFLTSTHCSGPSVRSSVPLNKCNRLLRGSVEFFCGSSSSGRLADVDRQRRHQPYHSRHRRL
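Purified cruzain at 1.5 nM, pre-incubated 15 min with compound at room temperature in 100 mM sodium acetate pH 5.5, 5 mM DTT, 0.00005% Triton X-100. Reaction started with 2 uM Z-FR-AMC; AMC fluorescence increase over 60 s gives rate.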
Cruzain Triton – cruzain (T. cruzi) inhibition with detergent; P25779; purified cruzain, Z-FR-AMC fluorescence, 0.01% Triton; Potency, µM, for inactives: max response, negative = inhibition, usual class: inhibitors; 200,000 tested, 0.43% active; AID 1478;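 note: plate controls were neutral wells for no effect and buffer without enzyme for full effect; nearly all actives have a fitted effect of over 40% in size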
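Read-out: AMC fluorescence (360 nm excitation, 450 nm emission), four reads over 2 min, first-to-third difference used. Conditions: cruzain 1.5 nM, Z-FR-AMC 2 uM, pH 5.5 acetate, 5 mM DTT, 0.01% Triton X-100.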
Active calls of the source: *; ? = inconclusive. Calls come from the whole dose curve; as a rule, active = well fitted curve in the direction sought with a large enough effect; inconclusive = small, poorly fitted or top-dose-only effect, or another doubt; inactive = no such curve, though single readings can be large; an effect the other way counts as inactive or inconclusive. Potency is the fitted concentration of half-maximal effect.

SMILES	Cruzain inh noDet	Cruzain Triton
Cc1ccccc1-c1cc(C(=O)Nc2sc(C(=O)OC(C)C)c(C)c2C#N)c2ccccc2n1	10µM*	0%
Cc1cccc(Cn2c(SCc3ccc(C(=O)NC4CCCCC4)cc3)nc3ccncc32)c1	-12%	1%
Cc1cc(C)cc(Nc2nc3ccccc3n3cnnc23)c1	6%	-2%
O=C(Nc1nc(-c2cccs2)cs1)c1cc2ccccc2oc1=O	-1%	0%
COc1cc(/C=N/Nc2ccccc2)ccc1OC(=O)c1cccs1	13µM*	-3%
CNC(=S)N/N=C/c1ccc(OCC(=O)Nc2c(C)cc(C)cc2C)c(OC)c1	4%	-6%
Cc1cc(-c2csc(NC(=O)c3cc4ccccc4o3)n2)c(C)n1C	16µM*	-6%
COc1ccccc1NC(=O)n1ncc2c(C)cccc21	?	-8%
Cc1ccc(S(=O)(=O)N[C@H](CO)C(=O)O)cc1	4%	2%
Cc1ccc(C(=O)c2c(N)c(-c3nc(-c4ccc5c(c4)OCO5)cs3)c3ccccn23)cc1C	1.6µM*	-4%
O=C(NC1CCCC1)O[C@@H]1C(=O)c2cc(Br)ccc2O[C@H]1c1ccc2c(c1)OCO2	2%	-4%
CCc1ccc(NC(=O)c2ccc3oc(=O)n(Cc4ccccc4)c3c2)cc1	30%	1%
O=C(CCCn1c(=O)c2cccn2c2ccccc21)NCCc1ccc(Cl)cc1	10%	-12%
O=C(COc1ccccc1F)NC1CC(=O)N(c2ccc3c(c2)OCCO3)C1 (stereo unspecified)	-2%	-5%
COC(=O)c1c(NC(=O)c2cc(=O)c3ccc(C)c(C)c3o2)sc2c1CCCC2	-9%	-1%
NC(=O)c1cc(-c2ccccc2)nc(Oc2ccccc2)n1	-14%	-3%
C=CCCCC	1%	-5%
Cc1sc2ncnc(SCC(=O)c3ccc4c(c3)OCCO4)c2c1-c1ccccc1	32µM*	-2%
CC1CCCN(CCCCOc2cccc(Br)c2)C1 (stereo unspecified)	3%	2%
Cc1ccc(NC(=O)NCCCc2ccccc2)cc1	-3%	-3%
CCCCn1c(O)c(/C=C2\C=NN=C2c2ccccc2)sc1=S	?	-4%
O=C1c2ccccc2C(=O)N1C[C@]1(C(=O)O)NCCS1(=O)=O	-7%	4%
Cc1cc(C)n(-c2cc(N3CCN(S(=O)(=O)c4ccc(Br)cc4)CC3)ccc2[N+](=O)[O-])n1	?	-6%
O=C(Nc1ccc(O)c(-c2nc3ccccc3s2)c1)c1cccs1	?	-2%
Cc1ccc(NS(=O)(=O)c2ccc(-c3cnc(C4CC4)o3)cc2)cc1N(C)C	10%	-12%
SMILES	Cruzain inh noDet	Cruzain Triton
Cc1cc(C)c(S(=O)(=O)Nc2ccc3c4c(cccc24)CC3)c(C)c1	20µM*	-3%
Cc1ccccc1Cn1ccc(-c2ccc(Cl)cc2)c(C#N)c1=O	25µM*	-8%
COc1ccc(Cl)cc1NC(=O)CSc1ncnc2c1oc1ccccc12	16µM*	-2%
O=C(O)[C@H]1CN(CCCP(=O)(O)O)CCN1	-1%	1%
CC1CCC2(CC1)C(Nc1cccc(Cl)c1)=NC(=S)N2CC#N (stereo unspecified)	-10%	-6%
CC1CN(C2CCN(C(=O)c3ccccc3)CC2)CC(C)O1 (stereo unspecified)	4%	1%
CCCCCCC(=O)Nc1nc(C)c(-c2csc(Nc3ccccc3OC)n2)s1	10µM*	4%
CCOC(=O)c1c(-c2ccccc2)oc2ccc(NS(=O)(=O)c3ccccc3)cc12	-26%	-7%
O=C(CNC(=O)c1ccccc1F)OCc1cc(=O)n2nc(C3CCCCC3)sc2n1	-6%	-9%
O=[N+]([O-])c1ccc(Nc2nc(N/N=C/c3cccc(F)c3)nc(N3CCCC3)n2)cc1	16µM*	-3%
COc1cc2c(cc1NC(=S)NC(=O)c1c(OC)cccc1OC)oc1ccccc12	6.3µM*	-4%
CCC(C(=O)NC1CCCCC1)n1c(SCc2cccc(C)c2)nc2ccncc21 (stereo unspecified)	?	14µM*
CC1(C)O[C@H]2[C@@H](O1)[C@@H](C(=O)Nc1cc(F)ccc1F)O[C@@H]1OC(C)(C)O[C@@H]12	-1%	-4%
Cc1cc(C(=O)COC(=O)CNC(=O)c2ccc(Cl)c(Cl)c2)c(C)n1Cc1ccco1	-12%	10µM*
O=C1OCCN1C(=O)[C@H]1[C@H](c2ccc(Cl)cc2)C(c2ccccc2)=NN1c1ccc(Br)cc1	11µM*	-3%
CCOC(=O)/C(N=Nc1sc(C(=O)OC)c(C)c1C(=O)OCC)=C(\O)CCl	12%	-7%
Cc1ccc(-c2nnc(Nc3ccc(Br)cc3)c3ccccc23)cc1S(=O)(=O)NCc1nc2ccccc2[nH]1	?	-6%

High-throughput results (PubChem BioAssay)
